These results are taken from ChEMBL document CHEMBL3988442, “University of Dundee, Small-Polar-MMV Screening Library” (2021).

Molecules are shown by their SMILES. Hit rate of the full screen: of about 69,000 compounds, about 950 (1.4%) showed an effect of 50% or more. The entries come from a sample that favours strong results as a whole.

The assay relates to Mycobacterium tuberculosis. In words: Cornell M. t heat shock assay. Note: in the data most compounds retested in dose-response had high values. Format: functional, organism-based. On the set-up: dose or concentration left out as unconfirmed.
Regarding `COC[C@H]1CCCN1c1nccc(-c2cnn(-c3ccccc3C)c2)n1`, the “Percent Effect” value came to 57.5%.

For `CS(=O)(=O)NC[C@@H]1OC[C@H]2CN(Cc3ccsc3)CC[C@H]21.O=C(O)C(F)(F)F`, the “Percent Effect” value is reported as -25.96%.

For `CC(=O)N1N=C(c2ccco2)OC1C(=O)N(C)CCc1ccccc1` (stereo unspecified), the “Percent Effect” value came to -2.033%.

Take `COCC(=O)N1CCn2c(COc3cccnc3)cnc2C1C.O=C(O)C(F)(F)F` (stereo unspecified): the “Percent Effect” value stood at 5.093%.

Regarding `CCc1noc(CN2CCN(C(=O)c3ccccn3)CC2)n1`, the “Percent Effect” value is given as 7.072%.

Regarding `CCOC1COC2(CCN(Cc3ccc(F)cc3)CC2)C1.O=C(O)C(F)(F)F` (stereo unspecified), the “Percent Effect” value turned out to be -14.13%.

Regarding `Cc1ccccc1C1CCN(CCn2cc(-c3cccc(O)c3)nn2)C1` (stereo unspecified), the “Percent Effect” value was determined as 72.96%.

For `CC(NCCc1nccn1Cc1ccccc1)c1cccs1` (stereo unspecified), the “Percent Effect” value is given as 34.94%.

On to `Cl.NC(CC1CCCCC1)c1ccccc1` (stereo unspecified), for which the “Percent Effect” value came out at 1.9%.

With `O=CO.c1nc(CN2CCCC(Cc3ccc(NC4CCCC4)nn3)C2)c[nH]1` (stereo unspecified), the “Percent Effect” value is reported as 20.05%.

`O=C(O)c1cc(-c2ccn(CC3CC3)n2)n2ccccc12`: the “Percent Effect” value is listed as -0.3144%.

With `Cc1nc(-c2ccc(F)c(F)c2)cc(C2CCNCC2)n1.Cl`, the “Percent Effect” value was -7.049%.

Turning to `CC(NCc1ccc(OCc2nccn2C)cc1)c1cccnc1` (stereo unspecified), the “Percent Effect” value amounted to -26.18%.

With `c1nnc(Nc2cncc(C3CCCN3CC3CC3)n2)s1` (stereo unspecified), the “Percent Effect” value is 103.4%.

Take `c1ccc2c(c1)CCN(c1nc(-c3ccncc3)nc3c1CCNC3)C2`: the “Percent Effect” value amounted to 105.2%.

Regarding `CN(C)C(C(=O)N1CCSCC1)c1ccccc1F` (stereo unspecified), the “Percent Effect” value was 7.911%.

Regarding `c1ccc2c(c1)CCN(c1ncnc3sc4c(c13)CCNC4)C2`, the “Percent Effect” value is 12.7%.

`Cc1noc(C)c1CN1CCCCC1c1nc(-c2ccccc2)no1` (stereo unspecified): the “Percent Effect” value is reported as -13.3%.

Turning to `Cc1noc(C)c1CN1CC[C@H]2[C@@H]1CCC(=O)N2CC1CCOCC1.O=C(O)C(F)(F)F`, the “Percent Effect” value is listed as 19.97%.

As for `Cc1ccccc1C1CCN(CCn2cc(-c3nccn3C)nn2)C1` (stereo unspecified), the “Percent Effect” value was found to be 32.84%.

As to `COCCN1CCN(CCS(=O)(=O)C(F)(F)F)CC1C` (stereo unspecified), the “Percent Effect” value stood at 105.5%.

In the case of `Cl.Cl.O=C(NCc1cncc2c1CCN(CC1CCOC1)C2)c1ccco1` (stereo unspecified), the “Percent Effect” value is 5.54%.

Consider `Cc1ccccc1C(C)N(C)Cc1nc2c(cnn2C)c(=O)[nH]1` (stereo unspecified), for which the “Percent Effect” value is on record as -10.61%.

As for `CC(C)(C)C(=O)N1C[C@H](c2ccsc2)[C@H]2CN(C3CCCC3)CC[C@H]21.Cl`, the “Percent Effect” value is -4.306%.

For the compound `Cc1cccc(CN2C[C@@H]3COC[C@]3(COc3cccnc3)C2)n1.O=C(O)C(F)(F)F.O=C(O)C(F)(F)F.O=C(O)C(F)(F)F`, the “Percent Effect” value is recorded as -8.53%.

In the case of `Cn1cc(N2CC3(COCCN(Cc4ccccn4)C3)OCC2=O)cn1.O=C(O)C(F)(F)F` (stereo unspecified), the “Percent Effect” value is recorded as -20.33%.

`COc1ccc(-c2cc3nn(CC(=O)NC(C)C)c(=O)n3c(C)n2)cc1`: the “Percent Effect” value was determined as 21.42%.

For `COc1cc(N2C[C@@H]3COC[C@]3(COc3ncccc3F)C2)ncn1.O=C(O)C(F)(F)F.O=C(O)C(F)(F)F`, the “Percent Effect” value was -28.64%.

Turning to `Cc1cccc(CN2CC[C@H]3[C@@H]2CC(=O)N3CC2CC2)n1.O=C(O)C(F)(F)F`, the “Percent Effect” value is on record as -9.975%.

As for `Cl.O=c1c2sccc2nc2n1CCN(Cc1ccsc1)CC2`, the “Percent Effect” value worked out at -19.75%.

Consider `Cl.N#Cc1ccc(NC(=O)C2CSCN2)cc1` (stereo unspecified), for which the “Percent Effect” value was 75.04%.

Take `CS(=O)(=O)N[C@@H]1CCO[C@]2(CCN(C(=O)c3cscn3)C2)C1`: the “Percent Effect” value was -9.704%.

In the case of `Cl.Oc1cc(C2CCNCC2)nc(-c2ccsc2)n1`, the “Percent Effect” value is -3.533%.

Regarding `O=C(NCCNc1ncccn1)Nc1cc(C(F)(F)F)c[nH]c1=O`, the “Percent Effect” value is recorded as -2.019%.

For the compound `CN(C)CC1CN(Cc2cccc(C#N)c2)Cc2nccn2C1.O=C(O)C(F)(F)F.O=C(O)C(F)(F)F` (stereo unspecified), the “Percent Effect” value is given as -5.749%.

In the case of `COc1ccc(CNC(C)c2ccccc2Cl)c(OC)c1OC.Cl` (stereo unspecified), the “Percent Effect” value was -26.61%.

For `Cc1nc(C)n(CC2CCCCN2Cc2ncc(C(C)(C)C)o2)n1` (stereo unspecified), the “Percent Effect” value was found to be -15.1%.

`COCC(=O)N1CCC2(CC1)CNc1ccc(F)cc12.O=C(O)C(F)(F)F`: the “Percent Effect” value is -6.982%.

On to `CCc1n[nH]c(C(=O)NCCn2nccc2C)c1C`, for which the “Percent Effect” value amounted to 66.56%.

In the case of `CC(Cn1cccn1)NCc1csc(-c2cccs2)n1` (stereo unspecified), the “Percent Effect” value is listed as 54.31%.

For the compound `CC(C)Cn1cnc2ccc(NC(=O)CCCn3cccn3)cc2c1=O`, the “Percent Effect” value worked out at 60.75%.

For the compound `Cc1nc2[nH]cnc(NCCCN3CCOCC3)c-2n1`, the “Percent Effect” value was found to be -13.88%.

Take `Cc1cc(N2CCCC2c2nnc3n2CCCCC3)nc(C)n1` (stereo unspecified): the “Percent Effect” value is reported as 66.84%.

`O=C(O)CC(O)(CC(=O)O)C(=O)O.c1cncc(-c2nccc(CN3CCC(N4CCCCC4)CC3)n2)c1`: the “Percent Effect” value is listed as -13.06%.

`CSc1ncccc1C(=O)N1CCC2(CC1)OCCCC2O` (stereo unspecified): the “Percent Effect” value was 9.306%.

Turning to `Cl.O=C(c1cccc(F)c1)N1CCCC1c1ncc2c(n1)CCNC2` (stereo unspecified), the “Percent Effect” value came to -29.7%.

For `CC(C)N1CCC2(C=C(C(=O)NC3CC3)c3ccccc32)CC1.O=C(O)C(F)(F)F`, the “Percent Effect” value worked out at -2.25%.

In the case of `Cc1ccoc1C(=O)N1CCn2nnc(COc3cccnc3)c2C1.O=C(O)C(F)(F)F`, the “Percent Effect” value was -27.69%.

With `Cc1noc(CNc2c(N3CCCC3)cccc2N2CCCC2)n1`, the “Percent Effect” value came out at 25.1%.

As to `CCc1ccc(CN(CCCn2ccnc2)Cc2ccc(C)s2)o1.O=C(O)CC(O)(CC(=O)O)C(=O)O`, the “Percent Effect” value is listed as 103.6%.

As to `O=C(Nc1cc(Cl)ccn1)c1nc(N2CCCC2)ncc1Cl`, the “Percent Effect” value is recorded as 5.327%.

Consider `Cc1cccc(C(=O)N2C[C@@H]3COC[C@@H](CC(=O)N4CCCC4)[C@@H]3C2)n1.O=C(O)C(F)(F)F`, for which the “Percent Effect” value is -12.77%.

For `Cn1cnc2c1CCN(Cc1csc(-c3ccccc3F)n1)C2`, the “Percent Effect” value is listed as 47.56%.

On to `CCN(CC)Cc1cn2c(n1)CN(C(=O)c1cc(C)on1)CC2.O=C(O)C(F)(F)F`, for which the “Percent Effect” value is -2.302%.

With `Cn1cc(CN2CCC3(CCCN3Cc3cccnc3)CC2)cn1.O=C(O)C(F)(F)F.O=C(O)C(F)(F)F.O=C(O)C(F)(F)F`, the “Percent Effect” value is on record as -39.86%.

With `Cc1c[nH]c(C2CCCN(Cc3ccccc3C(=O)O)C2)n1.O=CO` (stereo unspecified), the “Percent Effect” value is -20.14%.

As for `CCCS(=O)(=O)N1CC(=O)N(Cc2cccc(OC)c2OC)CC(O)C1` (stereo unspecified), the “Percent Effect” value is recorded as 3.552%.

Regarding `CN(C)C(=O)N1CCC2(CCCN(Cc3cnn(C)c3)C2)C1.O=C(O)C(F)(F)F` (stereo unspecified), the “Percent Effect” value was -9.776%.

Take `c1ccc(Cc2nc(CNCCn3cccn3)cs2)cc1`: the “Percent Effect” value is 96.34%.

Take `CC(C)Nc1nc(N2CCCC2)nc2c1CN(S(C)(=O)=O)CC2`: the “Percent Effect” value amounted to 11%.

On to `Cn1cnc(S(=O)(=O)N2CC3(CCN(Cc4ccncc4)C3)C2)c1.O=C(O)C(F)(F)F.O=C(O)C(F)(F)F.O=C(O)C(F)(F)F`, for which the “Percent Effect” value is 36.02%.
